Screens: PubChem BioAssay, Sanford-Burnham Center for Chemical Genomics
Shown are actives, neighbours in structure and some others; about 4.1% of the full set was active somewhere.
TIM10 inh = growth inhibitors of TIM10 yeast strain; S. cerevisiae TIM10 strain growth, BacTiter-Glo luminescence, 24 h; inhibition, % at 10 µM; hit rate 1.4% among 330,000; AID 463195;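 active = inhibition of 40% or more at the single tested concentration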;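 also: wild-type TIM10 isogenic control strain grown at permissive 25 °C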
NLRP3 yeast inh = NALP3 inhibition in yeast; AID 2825; inhibition, % at 10 µM; hit rate 0.39% among 330,000; Yeast reconstituted NLRP3/ASC/caspase-1, beta-gal luminescence, 24 h;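 active = inhibition of 50% or more; inactive = inhibition below 50%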;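 also: plate controls were induced DMSO wells for no effect and uninduced yeast grown without galactose for full effect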
tim23-1 inh = growth inhibitors of tim23-1 mutant yeast. S. cerevisiae tim23-1 growth, BacTiter-Glo luminescence, 24 h. inhibition, % at 20 µM. hit rate 1.3% among 330,000;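 active = growth inhibition of the mutant yeast at or above 50%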;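 also: temperature-sensitive mutant grown at 25 °C; plate controls were DMSO-treated mutant yeast for no effect and medium wells lacking yeast for full effect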
NALP1 inh = NALP1 inhibition; S. cerevisiae NALP1/ASC/caspase-1 growth, X-gal OD620, 72 h; inhibition, % at 10 µM; hit rate 0.61% among 280,000; AID 2071; in the data active = inhibition mostly above about 24%, no sharp cut-off; inactive = mostly below about 32%
tim10-1 inh = growth inhibitors of tim10-1 mutant yeast; S. cerevisiae tim10-1 ts strain growth, BacTiter-Glo, 24 h; inhibition, % at 20 µM; AID 463190; hit rate 2.2% among 330,000;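 active = inhibition of at least 40%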;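 also: mutant grown at 25 °C; 0% = DMSO wells with yeast and 100% = wells holding no yeast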
tim10-1 conf = confirmation of tim10-1 mutant yeast growth inhibitors; S. cerevisiae tim10-1 ts strain growth, BacTiter-Glo, 24 h; shares compounds with tim10-1 inh; inhibition, % at 20 µM; hit rate 56% among 7,400;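 active = inhibition of yeast growth at or above a set limit in either of two repeat tests at 20 µM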;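 also: tim10-1 mutant grown at permissive 25 °C to find synthetic lethal compounds; 0% = DMSO yeast wells and 100% = medium wells without yeast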
tim10 confirm = TIM10 yeast growth inhibition, confirmed | S. cerevisiae tim10 strain growth, BacTiter-Glo luminescence, 24 h | shares compounds with TIM10 inh | inhibition, % at 10 µM | hit rate 63% among 4,600;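 active = inhibition of yeast growth at or above a set limit in either of two replicates at 10 µM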;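 also: this counterscreen used the strain with wild-type TIM10; 0% = yeast with DMSO and 100% = medium wells lacking yeast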
Active calls of the source: *; nt = no result shown.

SMILES	TIM10 inh	NLRP3 yeast inh	tim23-1 inh	NALP1 inh	tim10-1 inh	tim10-1 conf	tim10 confirm
CC1CCN(C(=S)SCc2nc(N)nc(Nc3ccccc3)n2)CC1	43*	21	42	12	41*	19	34*
CCCc1cc(C(N)=O)c(NC(=O)c2cc(C)on2)s1	58*	-9	48	3	64*	54*	54*
CCOc1ccc(C(=O)NCC(=O)OCc2cc(C(C)=O)ccc2OC)cc1	6	5	14	22	5	nt	nt
CC(C)(C)NC(=O)NC(=O)CN1C(=O)NC(c2ccccc2)(c2ccccc2)C1=O	10	9	11	-6	-6	nt	nt
O=C(NCCN1CCCCCC1)C1CCCN1S(=O)(=O)c1cccc2nsnc12 (stereo unspecified)	7	6	16	nt	4	nt	nt
Cc1ccccc1CNC(=O)C(=O)NCC1CCCN1S(=O)(=O)c1cccs1 (stereo unspecified)	26	2	26	nt	14	nt	nt
O=c1c2ccccc2nc2c3ccccc3c(NCc3ccccn3)nn12	71*	15	35	-2	71*	65*	63*
O=C(NC1=NCCS1)c1sc2cc(Cl)cc(Cl)c2c1Cl	45*	27	43	38	50*	25	6
C=CCNc1nc(-c2ccccn2)nnc1-c1ccccc1	46*	3	4	10	49*	41*	25
O=[N+]([O-])c1ccccc1C1Nc2cccc3cccc(c23)N1	57*	24	49	19	85*	76*	69*
CC1Sc2ccc(S(=O)(=O)N3CCC(C(=O)Nc4ccc(Cl)cc4)CC3)cc2NC1=O (stereo unspecified)	-4	22	7	-5	18	nt	nt
CC1=CC(C)(C)Nc2ccc(OC(=O)c3ccco3)cc21	14	28	30	24	23	nt	nt
O=C(CSCc1ccc(Br)cc1)N=Nc1c(O)[nH]c2ccccc12	43*	10	45	27	45*	40*	34*
Cc1cc(N2C(=O)C=CC2=O)c([N+](=O)[O-])cc1C	83*	-25	4	64*	95*	93*	95*
O=C(Oc1ccc(/C=N/O)cc1)c1ccccc1Cl	57*	14	47	-3	52*	45*	29
CCc1cc(C)cc(OCCOc2ccccc2/C=N/NC(C)=O)c1	13	17	27	6	6	nt	nt
Cc1ccc(Nc2ncccc2C(=O)NCc2cccs2)c(C)c1	51*	1	36	10	49*	33*	39*
CCCCN(C)CCNC(=O)c1cc2cc3ccc(OC)cc3nc2o1	57*	21	38	17	49*	29*	46*
CC1CCN(CCCNC(=O)c2nn(C)c3c2CS(=O)(=O)c2ccccc2-3)CC1	2	4	13	19	21	nt	nt
CCOC(=O)c1c(-c2ccccc2)oc2ccc(OCC)cc12	-6	11	-5	30	18	nt	nt
Cc1ccc(C)c(NC(=S)NCc2ccc3[nH]c4c(c3c2)CCCC4)c1	43*	23	43	24	45*	35*	40*
COC1=C(c2ccccc2)C(=O)c2ccccc2C1=O	89*	-21	37	41	80*	72*	90*
CN1CCc2c(OCC(=O)N3N=C(c4cccs4)CC3c3ccc(F)cc3)cccc2C1=O (stereo unspecified)	40	2	43	36	30	nt	-26
Cc1c(-c2ccccc2)sc(Br)c1C(=O)N1CCOCC1	14	11	41	1	48*	23	nt
CC(C)c1nc2oc3c(NCC4CCCO4)ncnc3c2c2c1CCC2 (stereo unspecified)	45*	-6	31	11	46*	27	13
SMILES	TIM10 inh	NLRP3 yeast inh	tim23-1 inh	NALP1 inh	tim10-1 inh	tim10-1 conf	tim10 confirm
CCN(C[C@H]1N[C@@](C)(C(=O)OC)[C@H]2C(=O)N(C)C(=O)[C@@H]12)C(=O)Nc1ccc(C(F)(F)F)cc1	-4	-5	8	nt	7	nt	nt
COc1ccccc1NC(=O)COC(=O)c1ccc([N+](=O)[O-])s1	82*	12	10	6	70*	68*	89*
O=C(c1nc[nH]c1C(=O)N1CCc2ccccc2C1)N1CCc2ccccc2C1	7	-7	12	nt	16	nt	nt
CC1CN(C(=O)c2ccccc2OCc2ccc(Cl)cc2Cl)CC(C)O1 (stereo unspecified)	14	5	40	nt	33	nt	nt
COc1ccc2[nH]c3c(=O)n4c(nc3c2c1)SCCC4	32	10	36	2	40*	39*	nt
COC(=O)C1=C(C)NC(=O)/C1=C\N(C)C	-6	10	11	7	-12	nt	nt
CCN(CC(=O)Nc1ccc(NC(C)=O)cc1)C(=O)/C=C/c1ccc(S(=O)(=O)N2CCCCCC2)cc1	5	-23	14	-16	10	nt	nt
Cc1nn(C(C)C(=O)NCc2ccco2)c(=O)c2nn(-c3ccccc3)c(C)c12 (stereo unspecified)	0	3	-5	7	1	nt	nt
CC(C)N=C1NN=C(c2cccs2)CS1	11	6	16	11	-11	nt	nt
CCOC(=O)c1ccc(Cl)c(NC(=O)c2cccnc2)c1	14	3	-6	10	6	nt	nt
O=C(/C=C/c1ccccc1)c1ccc(NC2=NCCCS2)cc1	nt	nt	nt	33	nt	nt	nt
C=CCN(CC=C)S(=O)(=O)c1ccc(NC(=O)COc2ccccc2OC)cc1	42*	11	39	-1	45*	32*	-11
O=C(COc1ccc(F)cc1Br)NCc1nnc2ccccn12	5	8	-1	nt	-14	nt	nt
COc1ccccc1CCN=C(N)NS(=O)(=O)c1ccccc1F	-5	8	3	-6	-1	nt	nt
O=C(COC(=O)c1ccc([N+](=O)[O-])s1)NC(=O)NCc1ccccc1	70*	21	-50	-2	70*	52*	71*
CCOc1ccc(NS(=O)(=O)c2cccc(C(=O)N(C)Cc3ccco3)c2)cc1	-7	21	-3	nt	3	nt	nt
CC1CCCCN1S(=O)(=O)c1ccc(NC(=O)c2ccco2)cc1 (stereo unspecified)	42*	10	25	-6	53*	36*	17
COc1cc2c(cc1NC(=O)c1ccncc1)oc1ccccc12	42*	40	-14	13	46*	25	47*
COc1ccc(Cn2c(-c3ccc(Br)cc3)c[n+]3ccccc23)cc1	55*	18	8	nt	48*	30*	25
COCCOc1ccc(C(F)(F)F)cc1NC(=O)c1ccccc1	14	8	17	32	16	nt	nt
O=C(COC(=O)c1ccc([N+](=O)[O-])s1)NCCc1ccccc1	46*	23	49	nt	50*	47*	57*
O=C(Nc1cccc(C(F)(F)F)c1)C1CCCO1 (stereo unspecified)	-18	-5	8	4	-8	nt	nt
NC(=O)COC(=O)c1ccccc1OCc1ccccc1Cl	14	20	6	-13	-16	nt	nt
Cc1cc(Br)c(Cl)cc1NC(=O)CN1C(=O)C2C3CC(c4ccccc4)C(C3)C2C1=O (stereo unspecified)	52*	15	35	14	52*	43*	5
COc1cccc(NC(=O)Cn2c(=O)n(C)c(=O)c3sc4c(c32)COC(C)(C)C4)c1	-5	1	-5	21	-14	nt	nt
